An excerpt weighted towards active compounds, which were near 2.4% of everything screened.
CHRM1 agonist: human M1 muscarinic receptor agonists, primary screen, Fluo-8 calcium fluorescence, CHO-K1 cells, HTS. activation, % at 3 µM. hit rate 0.33% among 360,000. CHO-K1 hM1, agonist mode; 0% DMSO, 100% acetylcholine EC100;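 active = activation above the run's mean compound activation plus 3 SD, cut at about 16% in these data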;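 note: peak over basal fluorescence ratio within a 140 s kinetic read after compound addition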
Target sequence (P11229 whole entry, looked up): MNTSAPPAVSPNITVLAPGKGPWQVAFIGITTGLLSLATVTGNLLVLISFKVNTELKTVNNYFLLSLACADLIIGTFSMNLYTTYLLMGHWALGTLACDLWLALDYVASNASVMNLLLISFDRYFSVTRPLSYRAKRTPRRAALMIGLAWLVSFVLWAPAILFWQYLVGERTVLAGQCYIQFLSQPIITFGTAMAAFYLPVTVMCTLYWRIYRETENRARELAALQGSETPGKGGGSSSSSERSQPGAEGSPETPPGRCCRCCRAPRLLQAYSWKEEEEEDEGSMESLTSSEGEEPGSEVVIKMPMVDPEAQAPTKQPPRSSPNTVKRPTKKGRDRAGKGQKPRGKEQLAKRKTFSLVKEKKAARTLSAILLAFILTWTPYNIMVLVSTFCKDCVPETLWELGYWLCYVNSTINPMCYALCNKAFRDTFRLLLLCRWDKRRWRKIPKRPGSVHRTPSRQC
M1 antag: human M1 muscarinic receptor antagonists, primary screen, CHO-K1 cells, Fluo-8 calcium fluorescence, 1536-well | AID 588852, 2011 | CHO-K1 hM1, ACh EC80 antagonist | hit rate 1.3% among 360,000 | inhibition, % at 3 µM;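 active = percent inhibition above its own plate's cutoff, namely the mean of that plate's compound wells plus 3 SD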;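 note: peak over basal fluorescence ratio during 140 s after agonist addition; 0% = ACh EC80 plus DMSO and 100% = DMSO alone without agonist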
CHRM1 PAM: human M1 muscarinic receptor positive allosteric modulators, primary screen, CHO-K1 cells, Fluo-8 calcium fluorescence, 1536-well | AID 588819, 2011 | Muscarinic acetylcholine receptor M1 (Homo sapiens), P11229 | CHO-K1 hM1, ACh EC20; 0% = ACh EC20, 100% = maximal ACh | hit rate 0.088% among 360,000 | activation, % at 3 µM; in the data active = activation above about 19%, passing the limit was not always enough
M1 ag parental: counter-screen for M1 agonists: effect in parental CHO-K1 cells. Fluo-8 calcium fluorescence; scaled to maximal ATP response, vehicle zero. activation, % at 3 µM. hit rate 0.48% among 360,000. AID 602248, 2012; in the data active = activation above about 15%;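 note: untransfected CHO-K1 host cells lacking M1 receptor as counterscreen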
CHO-K1 Ca PAM: nonselective calcium activators in parental CHO-K1 cells, primary screen, counter-screen for M1 PAM project, cell-based, Fluo-8 calcium fluorescence, full deck, 1536-well. hit rate 0.02% among 360,000. activation, % at 3 µM. ATP EC20; 0% at ATP EC20, 100% at ATP max;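 active = activation above the run cutoff, the mean activation of all test compounds plus 3 SD, cut at about 40% in these data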;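 note: peak over basal fluorescence ratio in a 140 s read after ATP addition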
CHO-K1 Ca antag: counter-screen for M1 antagonists: effect in parental CHO-K1 cells. inhibition, % at 3 µM. ATP-induced calcium, Fluo-8 fluorescence. hit rate 0.6% among 360,000;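 active = inhibition above a per-plate cutoff, the plate's mean sample inhibition plus 3 SD, cut at about 24% in these data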;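 note: 0% = DMSO plus EC80 ATP and 100% = DMSO alone without ATP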
* hit, by the source's call; ! = a repeat was not active.

SMILES | CHRM1 agonist | M1 antag | CHRM1 PAM | M1 ag parental | CHO-K1 Ca PAM | CHO-K1 Ca antag
Cc1cccc(Cc2c(C)nc3nc(SCC(=O)O)nn3c2C)c1 | -1 | 1 | 6 | 0 | -6 | -8
CC(=O)c1ccc2c(c1)N(C)c1ccccc1S2 | -2 | -14 | 10 | 0 | 4 | 19
CCOc1ccc(-c2cc(C(=O)NCc3ccc(C(F)(F)F)cc3)[nH]n2)c(C)c1 | -3 | 2 | -3 | 0 | -8 | 0
CCOC(=O)N1CCC(N2CCCC(CO)(Cc3ccccc3C)C2)CC1 (configuration not stated) | -10 | 26* | -20 | 0 | 1 | -3
CCCCC(=O)NC1(C(F)(F)F)C(=O)Nc2c1c(=O)[nH]c(=O)n2Cc1ccco1 (configuration not stated) | -1 | -21 | 5 | 0 | 4 | 5
Cc1cc(C(=O)CSc2nc3ccccc3[nH]2)c(C)n1CC1CCCO1 (configuration not stated) | 1 | 76* | -34 | 20* | -18 | 58*
COc1ccc(CCNc2ncnc3[nH]ncc23)cc1OC | 3 | -16 | -10 | 4 | 19 | -7
CCOC(=O)Cc1csc(NC(=O)Nc2cccc(Cl)c2)n1 | 1 | 8 | -10 | 8 | -6 | 15
Cc1ccc(S(=O)(=O)N(CCC(=O)NCC(c2ccccc2)N(C)C)c2ccccc2)cc1 (configuration not stated) | -8 | 8 | -5 | 1 | 6 | -15
Cc1ccc(OCCSc2nnc(-c3cccs3)n2C)cc1 | -7 | -12 | 11 | 0 | 23 | -10
Cc1cc2cc(CNC(=O)c3ccc(S(=O)(=O)N4CCCC4)cc3)ccc2n1C | -11 | 73* | -28 | 2 | 21 | 7
COc1cc(C2C(C#N)=C(N)N(Nc3ccccc3)C3=C2C(=O)CC(C)(C)C3)ccc1OCc1cccc(F)c1 (configuration not stated) | -3 | 10 | -3 | 0 | -9 | 33*
CS(=O)(=O)Cc1ccc(C(=O)NCC2(N3CCCCC3)CCCCC2)cc1 | -11 | -15 | 9 | 0 | 22 | -9
Cc1cccc[n+]1CC(=O)c1ccc2c(c1)OCCO2 | -11 | 28* | -27 | 0 | 1 | 6
CCCOc1ccc(C(=O)NNC(=S)NC(=O)c2ccco2)cc1 | 67* | 17 | -18 | 60* | -28 | 21
O=C(c1ccncc1)N1N=C(C2CCCCC2)CC1(O)C(F)(F)F (configuration not stated) | -13 | 37* | -31 | 0 | -2 | 0
CCN1CCN(c2ncc(C(=O)Nc3cc(Cl)c(OC)cc3OC)c3ccccc23)CC1 | -12 | 34* | -26 | 1 | 24 | -15
CCCS(=O)(=O)NC(=O)C1(C)CCN1C(=O)Cc1ccc(Cl)cc1Cl (configuration not stated) | -2 | -11 | 6 | 0 | 7 | -1
N#C/C(=C/c1ccc(N2CCOCC2)o1)c1nc2ccccc2[nH]1 | 25* | 31 | -17 | 19* | -10 | 15
CCOC(=O)C1=C(C)NC(=O)NC1c1ccc(OCC(=O)N2CCCCC2)cc1 (configuration not stated) | -5 | -6 | 7 | 0 | 7 | 4
COc1cccc(C(=O)C2CCCN(Cc3cn(C)nc3-c3ccccc3)C2)c1 (configuration not stated) | -10 | -8 | 2 | 0 | 6 | 3
O=C(O)c1cc(Cl)ccc1-c1ccc(/C=C/c2cc(C(F)(F)F)[nH]c(=O)n2)o1 | 11 | 15 | -15 | 26* | -21 | 15
CN1CCN(C(=O)/C(=C/c2ccc(F)cc2)NC(=O)c2ccccc2)CC1 | -7 | 0 | 1 | 0 | -17 | 13
O=C(NCc1ccc(F)cc1)C(c1ccccc1)N(C(=O)c1csnn1)c1ccccc1 (configuration not stated) | -9 | 29* | -20 | 7 | -3 | -3
Clc1ccc(C2=Nn3c(nnc3-c3cccnc3)SC2)s1 | 1 | -3 | 10 | 0 | -5 | 27*
SMILES | CHRM1 agonist | M1 antag | CHRM1 PAM | M1 ag parental | CHO-K1 Ca PAM | CHO-K1 Ca antag
O=C1C2C3C=CC(C3)C2C(=O)N1c1ccc(N2CCN(c3ccccn3)CC2)c([N+](=O)[O-])c1 (configuration not stated) | 1 | 39* | -17 | 14 | -13 | 20
CSc1n[nH]c(=O)n1C1CCCCC1 | -6 | 4 | -1 | 18* | 1 | 1
N#C/C(=C/c1ccc(O)cc1)C(=O)NCc1ccc(Cl)cc1 | 8 | 7 | 3 | 2 | -15 | 5
Cc1ccc(-c2nc3ncccc3o2)cc1NC(=O)C(C)(C)C | -2 | -21 | 10 | 2 | 28 | -15
Cc1cc(C)nc(/N=C(\N)Nc2ccc(SC(F)F)cc2)n1 | 19* | 31 | -28 | 30* | -18 | 15
OC(CN1CCN(Cc2ccccc2)CC1)c1ccccc1 (configuration not stated) | -5 | 3 | 0 | 0 | 9 | -14
CCOC(=O)/C(=C/C=C1\Sc2cc(OCC)c(OCC)cc2N1CC)C(C)=O | 70* | 27 | -21 | 46* | -15 | 30*
OCC1(CCc2ccccc2)CCCN(C/C=C/c2ccccc2)C1 (configuration not stated) | -9 | 35* | -25 | 0 | -9 | -9
COc1cccc(NC(=O)Cc2cccs2)c1 | -5 | -15 | 4 | 1 | 16 | -8
CCOc1ccc(-c2c(C(=O)N/N=C/c3cccs3)nnn2-c2nonc2N)cc1 | 11 | 3 | 3 | 3 | 17 | 3
COc1ccc(N2C(=O)CCC(C(=O)NCCN3CCOCC3)C2c2ccc(OC)c(OC)c2)cc1 (configuration not stated) | -2 | 22* | -4 | 0 | -6 | 3
O=C(Nc1ccccc1)OCCCCCOC(=O)Nc1ccccc1 | -5 | -6 | -4 | 9 | 0 | 26*
Cc1cc(C(=O)N(C)CC2CCCN(CCc3ccc(F)cc3)C2)c(C)o1 (configuration not stated) | -7 | 19 | -17 | 0 | 10 | -7
NC(=O)[C@@H]1CCCN1Cc1nc(-c2ccc(C(F)(F)F)cc2)no1 | -5 | 1 | -2 | 6 | 16 | -1
Cc1cc(N2CCC(C)CC2)c(F)cc1[N+](=O)[O-] | -4 | -1 | 5 | 0 | 10 | -7
CC1CNCCN1S(=O)(=O)c1cccc2cnccc12 (configuration not stated) | 42*! | -3 | -19 | 3 | 16 | -7
Cc1ccc(-c2nc(CSCC(=O)N3CCOCC3)c(C)o2)cc1 | -2 | -8 | 7 | 1 | 14 | -4
C[C@]12c3[nH]c4ccc(Cl)cc4c3CCN1C(=O)[C@@H](CC(=O)NCC13CC4CC(CC(C4)C1)C3)C[C@@H]2C(=O)N1CCOCC1 | -5 | -17 | 11 | 1 | 6 | -6
O=C(Cc1c(O)c2ccccc2[nH]c1=O)OC1CCCCC1 | -3 | -6 | 5 | -1 | -6 | 25*
CN(C)S(=O)(=O)c1cccc(NC(=O)c2ccc(COc3ccccc3)cc2)c1 | -3 | 39* | -24 | 18* | -11 | 30*

Screening data: PubChem BioAssay, The Scripps Research Institute Molecular Screening Center
